The results in this text go back to PubChem BioAssay (NCATS).

Assay [1] relates to CRL-7250. Kind of assay: Cytotoxic Profiling of Annotated Libraries Using Quantitative High-Throughput Screening (AID 1296008). The following applies: Five cell lines viability, CellTiter-Glo ATP luminescence, 48-72 h; max response: stronger effect = lower value. In a few lines:
(§1)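 Compounds were pin-transferred onto cells and incubated 48 or 72 hr at 37 degree Celsius, 95% humidity. CellTiter-Glo was added, plates sat 10 min at room temperature, then ATP-coupled luminescence was imaged as the viability read-out.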
On the technique in general: ATP-based viability assays read luminescence as a measure of living cells.

In assay [2] the test system is HaCat. The description is as above. To be noted: Five cell lines viability, CellTiter-Glo ATP luminescence, 48-72 h; max response: stronger effect = lower value. In a few lines: as §1
The subject of assay [3] is NIH3T3. The description is as above. The following applies: Five cell lines viability, CellTiter-Glo ATP luminescence, 48-72 h; max response: stronger effect = lower value. Put shortly: as §1
Assay [4] deals with HACAT. Put plainly: qHTS assay to identify novel small-molecules to repurpose for Merkel cell carcinoma treatment (AID 1296009). Further: potency means the concentration at half of the fitted maximal effect. The following applies: MCC and control cell lines, CellTiter-Glo viability, 72 h; at 44.8 µM (top of the series) unless noted. Put shortly: (§2)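 Cells exposed to NPC (8-point) and MIPE (11-point) compound dilutions for 72 hr at 37 degree celsius; viability read by CellTiter-Glo luminescence, normalized to no-cell and DMSO in-plate controls.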
In general terms: Quantitative high-throughput screening tests each substance at several concentrations.

For another assay, the system named is MCC-13. The description is as above. The following applies: MCC and control cell lines, CellTiter-Glo viability, 72 h; series mostly up to 46 µM. In a few lines:
as §2

In another assay the test system is MCC-26. The description is as above. The following applies: MCC and control cell lines, CellTiter-Glo viability, 72 h; series mostly up to 46 µM. Put shortly: as §2
The test system of a further assay is MKL-1. The assay is described as above. The following applies: MCC and control cell lines, CellTiter-Glo viability, 72 h; series mostly up to 46 µM. Put shortly:
as §2

A further assay relates to UISO. The assay is described as above. To be noted: MCC and control cell lines, CellTiter-Glo viability, 72 h; series mostly up to 46 µM. In a few lines:
as §2

For the next assay, the system named is KB-3-1. Put plainly: Cytotoxic Profiling of Annotated Libraries Using Quantitative High-Throughput Screening (AID 1296008). The following applies: Five cell lines viability, CellTiter-Glo ATP luminescence, 48-72 h; max response: stronger effect = lower value. Put shortly: as §1
Another assay relates to MKL-2. Put plainly: qHTS assay to identify novel small-molecules to repurpose for Merkel cell carcinoma treatment (AID 1296009). Further: potency means the concentration at half of the fitted maximal effect. To be noted: MCC and control cell lines, CellTiter-Glo viability, 72 h; series mostly up to 46 µM. Put shortly:
as §2

A further assay concerns WaGa. The assay is described as above. The following applies: MCC and control cell lines, CellTiter-Glo viability, 72 h; series mostly up to 46 µM. Put shortly:
as §2

Another assay relates to SC27B. Kind of assay: qHTS profiling for inhibitors of Plasmodium falciparum proliferation (AID 504749). Further: potency means the concentration at half of the fitted maximal effect. To be noted: P. falciparum in erythrocytes, SYBR Green DNA, 72 h; series mostly up to 28.7 µM. Put shortly:
(§3)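 P. falciparum-infected erythrocytes (0.3% parasitemia, 2.5% hematocrit final) were exposed to compounds for 72 h at 37 C in 5% CO2, then lysed with SYBR Green buffer overnight at room temperature; parasite DNA fluorescence was normalized to artemisinin and DMSO controls.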

In another assay the test system is TAB109. Described as above. To be noted: P. falciparum in erythrocytes, SYBR Green DNA, 72 h; series mostly up to 28.7 µM. In a few lines:
as §3

The subject of another assay is TAB113. The description is as above. The following applies: P. falciparum in erythrocytes, SYBR Green DNA, 72 h; series mostly up to 28.7 µM. Put shortly: as §3
The subject of the next assay is W2. The description is as above. The following applies: P. falciparum in erythrocytes, SYBR Green DNA, 72 h; series mostly up to 28.7 µM. Put shortly:
as §3

In assay [5] the test system is CRL-7250. Kind of assay: qHTS assay to identify novel small-molecules to repurpose for Merkel cell carcinoma treatment (AID 1296009). Further: potency means the concentration at half of the fitted maximal effect. To be noted: MCC and control cell lines, CellTiter-Glo viability, 72 h; at 44.8 µM (top of the series) unless noted. In a few lines: as §2
In another assay the test system is TAB165. Put plainly: qHTS profiling for inhibitors of Plasmodium falciparum proliferation (AID 504749). Further: potency means the concentration at half of the fitted maximal effect. The following applies: P. falciparum in erythrocytes, SYBR Green DNA, 72 h; series mostly up to 28.7 µM. In a few lines:
as §3

Assay [6] relates to NIH3T3. Kind of assay: qHTS assay to identify novel small-molecules to repurpose for Merkel cell carcinoma treatment (AID 1296009). Further: potency means the concentration at half of the fitted maximal effect. To be noted: MCC and control cell lines, CellTiter-Glo viability, 72 h; at 44.8 µM (top of the series) unless noted. Put shortly: as §2

Structures are written as SMILES. Inconclusive results are not listed. A call without a number means that no potency is given here. A number with no mark means an inactive call. Active and inactive are the calls of the source. The call rests on the fitted dose curve; in most records, active means well fitted inhibition curve with a large enough effect; inconclusive means small, poorly fitted or top-dose-only effect; inactive means flat fitted curve, though single readings scatter.
Further: nearly all actives have a fitted effect of over 60% in size.

Turning to `CC1COC2(c3ccccc3Cl)c3cc(Cl)ccc3NC(=O)CN12` (centres undefined), the results for the max response in the assay on CRL-7250 [1] and with NIH3T3 [3] were -0.632% and 2.64%, respectively. Further, the molecule was called inactive in the assay on HaCat [2] and in the assay on HACAT [4]. The Potency entry with MCC-13, with MCC-26, in the assay with MKL-1 and in the assay on UISO was “inactive” throughout.

Consider `Cc1nc2ccccc2c(=O)n1-c1ccccc1Cl`, for which the figures for the max response in the assay with CRL-7250 [1], with HaCat [2] and in the assay with KB-3-1 were -16.7%, -9.75% and -1.49%, respectively. Also, the Potency entry with MCC-13, in the assay with MCC-26, with MKL-1, with MKL-2, in the assay with UISO and in the assay with WaGa was “inactive” each time.

For the molecule `C[C@]12Cc3nonc3C[C@@H]1CC[C@@H]1[C@@H]2CC[C@@]2(C)[C@H]1CC[C@]2(C)O`, the Potency result in the assay with SC27B, in the assay on TAB109 and with TAB113 was “inactive” throughout.

On to `C#C[C@]1(O)CC[C@H]2[C@@H]3CCC4=CC(=O)CCC4=C3C=C[C@@]21CC`, for which the figures for the Potency in the assay with TAB109 and in the assay on W2 were 12.6 µM (active) and 7.57 µM (active), respectively.

`O=C1NCN(c2ccccc2)C12CCN(CCCOc1ccc(F)cc1)CC2`: in the assay on W2, the Potency was 5.36 µM (active).

As to `OCCN1CCN(CCCN2c3ccccc3C=Cc3ccccc32)CC1`, in the assay with CRL-7250 [5], the molecule was classed as inactive.

For the molecule `CC(C)NCCCC1(C(N)=O)c2ccccc2-c2ccccc21`, in the assay on CRL-7250 [5], the molecule was called inactive.

As to `CCN(CC)CC(=O)OCC(=O)[C@@]1(O)CC[C@H]2[C@@H]3CCC4=CC(=O)CC[C@]4(C)[C@H]3[C@@H](O)C[C@@]21C`, the outcome in the assay with CRL-7250 [5] was inactive.

With `CCCC(=O)OC[C@@H](OC(=O)CCC)[C@@H](OC(=O)CCC)[C@H](Cn1c2nc(=O)[nH]c(=O)c-2nc2cc(C)c(C)cc21)OC(=O)CCC`, the call with CRL-7250 [5] was inactive.

On to `CC(C)Cn1cnc2c1c(=O)n(C)c(=O)n2C`, for which the molecule was classed as inactive in the assay with CRL-7250 [5].

Take `NS(=O)(=O)c1cc2c(cc1Cl)NCNS2(=O)=O`: the call with CRL-7250 [5] was inactive.

Consider `O=C(OCC(O)CO)c1ccccc1Nc1ccnc2cc(Cl)ccc12` (centres undefined), for which the result with CRL-7250 [5] was inactive.

Regarding `Cc1ccc(Nc2c(F)cccc2Cl)c(CC(=O)O)c1`, the outcome in the assay with CRL-7250 [5] was inactive.

Turning to `COc1cc(N)c(Cl)cc1C(=O)NC1CCN(Cc2ccccc2)CC1`, the call with CRL-7250 [5] was inactive.

In the case of `CCOc1cc(N)c(Cl)cc1C(=O)NCC1CN(Cc2ccc(F)cc2)CCO1` (centres undefined), the molecule was called inactive with CRL-7250 [5].

Regarding `CC1=CC(=O)c2ccccc2C1=O`, in the assay with CRL-7250 [5], the result was inactive.

For `Nc1ccc(N=Nc2ccccc2)c(N)n1`, the result in the assay on CRL-7250 [5] was inactive.

Turning to `N[C@@H](CSSC[C@H](N)C(=O)O)C(=O)O`, the outcome in the assay with CRL-7250 [5] was “inactive [at 0.588 µM]”.

As to `CCCCCC(N)=O`, in the assay with CRL-7250 [5], the molecule was classed as inactive.

For the molecule `O=C(Nc1ccc(C(=O)O)c(O)c1)c1ccccc1`, the molecule was classed as inactive in the assay on CRL-7250 [5].

In the case of `CN(C)C/C=C(/c1ccc(Br)cc1)c1cccnc1`, in the assay with CRL-7250 [5], the molecule was called inactive.

On to `Cc1cc(CC(=O)O)n(C)c1C(=O)c1ccc(Cl)cc1`, for which the outcome in the assay on CRL-7250 [5] was inactive.

Consider `CCN(CCCc1ccccc1)CCCc1ccccc1`, for which the call in the assay with CRL-7250 [5] was inactive.

For `CNC(=O)CN(CCN(CCN(CC(=O)[O-])CC(=O)NC)CC(=O)[O-])CC(=O)[O-].O.[Gd+3]`, the call in the assay with CRL-7250 [5] was inactive.

Regarding `Cc1nnc(C(=O)NC(C)(C)c2nc(C(=O)NCc3ccc(F)cc3)c(O)c(=O)n2C)o1`, the molecule was classed as inactive in the assay with CRL-7250 [5].

Take `CNC(=O)Oc1ccc2c(c1)[C@]1(C)CCN(C)[C@@H]1N2C`: the molecule was classed as inactive in the assay on CRL-7250 [5].

For `CO/N=C(\C(=O)O)c1csc(NC(=O)CCl)n1`, the result in the assay on CRL-7250 [5] was inactive.

As to `COc1cc([C@H]2Oc3cc([C@H]4Oc5cc(O)cc(O)c5C(=O)[C@@H]4O)ccc3O[C@@H]2CO)ccc1O`, in the assay with CRL-7250 [5], the result was inactive.

In the case of `O=C(O)c1cccc(-c2noc(-c3ccccc3F)n2)c1`, the call in the assay on CRL-7250 [5] was inactive.

For `CCc1cc2cc(OC)c(OC)cc2c(Cc2ccccc2)n1`, in the assay with CRL-7250 [5], the call was inactive.

Regarding `Cc1[nH]c(=O)c(C#N)cc1-c1ccc2nccn2c1`, the call with CRL-7250 [5] was inactive.

For `C[C@H](O)C(=O)Nc1c(I)c(C(=O)NC(CO)CO)c(I)c(C(=O)NC(CO)CO)c1I`, the result with CRL-7250 [5] was inactive.

Take `CC(C)(C)c1ccc(C(O)CCCN2CCC(C(O)(c3ccccc3)c3ccccc3)CC2)cc1` (centres undefined): the molecule was classed as inactive in the assay with CRL-7250 [5].

`CCCCC(=O)O[C@]1(C(=O)CO)CC[C@H]2[C@@H]3CCC4=CC(=O)CC[C@]4(C)[C@H]3[C@@H](O)C[C@@]21C`: the molecule was classed as inactive with CRL-7250 [5].

As for `CN1C[C@H](C(=O)N[C@]2(C)O[C@@]3(O)[C@@H]4CCCN4C(=O)[C@H](Cc4ccccc4)N3C2=O)C[C@@H]2c3cccc4[nH]cc(c34)C[C@H]21`, the molecule was classed as inactive in the assay on CRL-7250 [5].

In the case of `N[C@H](C(=O)O)[C@@H](O)c1ccc(O)c(O)c1`, the molecule was classed as inactive with CRL-7250 [5].

With `C[C@@H]1CC[C@@]2(OC1)O[C@H]1C[C@H]3[C@@H]4CC[C@H]5C[C@@H](O)CC[C@]5(C)[C@H]4CC(=O)[C@]3(C)[C@H]1[C@@H]2C`, the outcome in the assay on CRL-7250 [5] is “inactive [at 4.96 µM]”.

With `Cc1cccc(C)c1NC(=O)C(C)N` (centres undefined), the molecule was called inactive in the assay on CRL-7250 [5].

As for `Cc1c(Cl)cccc1Nc1ccccc1C(=O)O`, the result in the assay on CRL-7250 [5] was inactive.

In the case of `Cc1cccc(CN2CCN(C(c3ccccc3)c3ccc(Cl)cc3)CC2)c1` (centres undefined), the result in the assay on CRL-7250 [5] was inactive.

As for `CCNC(=O)NCc1cccc(Cl)c1`, the call in the assay on CRL-7250 [5] was inactive.

As for `C1CCN2C[C@@H]3C[C@@H](CN4CCCC[C@@H]34)[C@H]2C1`, the call with CRL-7250 [5] was inactive.

With `CNC(=O)Oc1cccc2ccccc12`, the Potency entry in the assay with SC27B, with TAB109 and in the assay with TAB113 was “inactive” throughout.

For `CC(C)(O)C(Cl)(Cl)Cl`, the Potency is 4.47 µM (active) in the assay on SC27B; 3.16 µM (active) in the assay on TAB109; 4.47 µM (active) in the assay with TAB113; 1.78 µM (active) with TAB165; 1.51 µM (active) in the assay on W2. Besides, the call in the assay with HACAT [4] and in the assay with NIH3T3 [6] was inactive. Moreover, the Potency result with MCC-13, in the assay with MCC-26, in the assay on MKL-1, in the assay with MKL-2, in the assay with UISO and in the assay on WaGa was “inactive” throughout.

Regarding `c1ccc2c(c1)Sc1ccccc1N2CC1CN2CCC1CC2` (centres undefined), the results for the Potency in the assay with MKL-1, in the assay on MKL-2 and in the assay on UISO were 23.7 µM (active), 11.9 µM (active) and 26.6 µM (active), respectively.
